Measurements published in PubChem BioAssay AID1159580 (chemical genetic matrix, 2015).
“And” between values parts separate entries of the source, which are not always exact repeats. Equal values may be shown once. Screen size: about 5,500 compounds; about 2,000 (36%) were called active. Roughly 18% stayed inconclusive and do not appear here. Cut-off read from the data, not from the text of the source: active = normalized growth mostly below about 0.91 (no sharp cut-off); inconclusive = no clear call, values can overlap the other calls; inactive = mostly above about 0.92. Some of the results follow.

Experiment: chemical genetic growth profiling, strain panel (AID 1159580);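 note: tested at 20 µM; growth read once vehicle control cultures reached saturation at 30 °C; 1 = growth at the plate median or of vehicle wells; lower values mean less growth of the strain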
Conditions: S. cerevisiae deletion strains, growth OD

Measured: normalized growth

COC(=O)COc1cc(Cl)c(Cl)cc1Cl
active: locus YDR137W, strain rgp1, stronger effect = lower value 0.839
inactive: locus YAL013W, strain DEP1, stronger effect = lower value 0.982 | locus YAL021C, strain ccr4, stronger effect = lower value 0.993 | locus YAL026C, strain drs2, stronger effect = lower value 0.996 | locus YAL030W, strain snc1, stronger effect = lower value 0.998 | locus YBL061C, strain skt5, stronger effect = lower value 0.989 | locus YBR009C, strain hhf1, stronger effect = lower value 0.989 | locus YBR021W, strain FUR4, stronger effect = lower value 0.98 | locus YBR023C, strain chs3, stronger effect = lower value 0.99 | locus YBR171W, strain sec66, stronger effect = lower value 1.01 | locus YBR229C, strain ROT2, stronger effect = lower value 0.981 | locus YBR231C, strain swc5, stronger effect = lower value 0.99 | locus YBR279W, strain paf1, stronger effect = lower value 1 | locus YCL011C, strain gbp2, stronger effect = lower value 0.99 | locus YCL016C, strain dcc1, stronger effect = lower value 1.01 | locus YCL029C, strain bik1, stronger effect = lower value 0.957 | locus YCL061C, strain MRC1, stronger effect = lower value 0.985 | locus YCL069W, strain vba3, stronger effect = lower value 0.986 | locus YCR088W, strain abp1, stronger effect = lower value 0.985 | locus YDL005C, strain med2, stronger effect = lower value 1.01 | locus YDL035C, strain GPR1, stronger effect = lower value 1.01 | locus YDL040C, strain nat1, stronger effect = lower value 0.996 | locus YDL074C, strain BRE1, stronger effect = lower value 0.943 | locus YDL101C, strain DUN1, stronger effect = lower value 0.977 | locus YDL134C, strain PPH21, stronger effect = lower value 0.978 | locus YDL185W, strain tfp1, stronger effect = lower value 0.992 | locus YDL192W, strain arf1, stronger effect = lower value 0.989 | locus YDR001C, strain nth1, stronger effect = lower value 0.988 | locus YDR069C, strain doa4, stronger effect = lower value 1.02 | locus YDR101C, strain arx1, stronger effect = lower value 0.954 | locus YDR150W, strain NUM1, stronger effect = lower value 0.976 | locus YDR159W, strain sac3, stronger effect = lower value 0.973 | locus YDR162C, strain NBP2, stronger effect = lower value 0.965 | locus YDR195W, strain ref2 1.02 | locus YDR297W, strain sur2, stronger effect = lower value 1.02 | locus YDR318W, strain mcm21, stronger effect = lower value 0.955 | locus YDR334W, strain swr1, stronger effect = lower value 1 | locus YDR335W, strain msn5, stronger effect = lower value 1.01 | locus YDR388W, stronger effect = lower value 0.974 | locus YDR392W, strain spt3, stronger effect = lower value 0.963 | locus YDR502C, strain sam2, stronger effect = lower value 0.969 | locus YEL003W, strain gim4, stronger effect = lower value 1.01 | locus YEL037C, strain rad23, stronger effect = lower value 0.997 | locus YEL061C, strain CIN8 (second series), stronger effect = lower value 0.993 | locus YEL061C, strain CIN8, stronger effect = lower value 0.98 | locus YER015W, strain faa2, stronger effect = lower value 0.998 | locus YER016W, strain bim1, stronger effect = lower value 0.999 | locus YER110C, stronger effect = lower value 0.954 | locus YER111C, strain swi4, stronger effect = lower value 0.997 | locus YER155C, strain BEM2 (second series), stronger effect = lower value 1.01 | locus YER155C, strain BEM2, stronger effect = lower value 0.983 | locus YER167W, strain BCK2, stronger effect = lower value 0.975 | locus YFR010W, strain ubp6, stronger effect = lower value 1.01 | locus YGL078C, strain dbp3, stronger effect = lower value 0.96 | locus YGL086W, strain mad1, stronger effect = lower value 0.976 | locus YGL167C, strain pmr1, stronger effect = lower value 0.997 | locus YGL173C, strain kem1, stronger effect = lower value 0.998 | locus YGL227W, strain vid30, stronger effect = lower value 0.979 | locus YGL240W, strain doc1, stronger effect = lower value 0.995 | locus YGL248W, strain PDE1, stronger effect = lower value 0.987 | locus YGL253W, strain hxk2, stronger effect = lower value 1.01 | locus YGR078C, strain PAC10, stronger effect = lower value 0.968 | locus YGR135W, strain pre9, stronger effect = lower value 0.971 | locus YGR229C, strain SMI1, stronger effect = lower value 0.942 | locus YGR252W, strain gcn5, stronger effect = lower value 1 | locus YHR013C, strain ard1, stronger effect = lower value 1.13 | locus YHR027C, strain rpn1, stronger effect = lower value 1.03 | locus YHR030C, strain SLT2, stronger effect = lower value 0.967 and 0.86 | locus YHR079C, strain IRE1 (second series), stronger effect = lower value 0.953 | locus YHR079C, strain IRE1, stronger effect = lower value 0.884 | locus YHR094C, strain hxt1, stronger effect = lower value 0.964 | locus YHR129C, strain ARP1, stronger effect = lower value 0.976 | locus YHR142W, strain chs7, stronger effect = lower value 0.988 | locus YHR200W, strain rpn10, stronger effect = lower value 0.982 | locus YIL066C, strain RNR3, stronger effect = lower value 0.948 | locus YIL073C, strain SPO22, stronger effect = lower value 1.04 | locus YIL125W, strain kgd1, stronger effect = lower value 0.957 | locus YIR030C, strain dcg1, stronger effect = lower value 0.953 | locus YJL092W, strain hpr5, stronger effect = lower value 0.989 | locus YJL095W, strain BCK1 (second series), stronger effect = lower value 0.991 | locus YJL115W, strain asf1, stronger effect = lower value 1.01 | locus YJL129C, strain trk1, stronger effect = lower value 0.971 | locus YJL134W, strain LCB3, stronger effect = lower value 0.974 | locus YJL154C, strain vps35, stronger effect = lower value 0.99 | locus YJL164C, strain tpk1, stronger effect = lower value 0.997 | locus YJL166W, strain qcr8, stronger effect = lower value 0.995 | locus YJL168C, strain set2, stronger effect = lower value 0.976 | locus YJL187C, strain SWE1 (second series), stronger effect = lower value 0.983 | locus YJL187C, strain SWE1, stronger effect = lower value 1 | locus YJR043C, strain POL32, stronger effect = lower value 0.942 | locus YJR066W, strain TOR1, stronger effect = lower value 0.842
0.853 (inactive) and 0.874 (active): locus YJL095W, strain BCK1, stronger effect = lower value
